Reference: the supplement of paper PMC10849652
Targets with a hit are over-represented here; the source holds about 8,800 in all. About 0.5% of all pairs of compound and target were hits.

Key:
Assay in all cases: log2 fold change, soluble protein after heating vs DMSO (PISA); higher = thermal stabilisation; K562 lysate, 10 uM; active = over 0.2 and 3.5 SD of the protein, either way, in both replicates (recomputed)
nilotinib = compound: Cc1cn(-c2cc(NC(=O)c3ccc(C)c(Nc4nccc(-c5cccnc5)n4)c3)cc(C(F)(F)F)c2)cn1 [nilotinib]
How it was run: (§1)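 Thermal stability, expressed as log-two fold change relative to solvent controls, is given from duplicates. Crude K562 extract in PBS pH 7.4 with 1 mM MgCl2, at 1 mg/mL protein, was treated with 10 μM compound for 30 min and heated in aliquots for 3 min across 48°C-58°C. After pooling, adjustment to 0.5% NP-40 at 4°C and centrifugation at 21,000xg for 90 min, supernatant protein was measured by TMTpro 16plex LC-MS/MS with channel sums equalised.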

[1] = compound: Cc1nc(Nc2n[nH]c3c2CN(C(=O)N[C@H](CN(C)C)c2ccccc2)C3(C)C)c2sccc2n1
How it was run: as §1

dasatinib = compound: Cc1nc(Nc2ncc(C(=O)Nc3c(C)cccc3Cl)s2)cc(N2CCN(CCO)CC2)n1 [dasatinib]
How it was run: as §1

[2] = compound: Cc1ncc(-c2ccnc(Nc3ccc(S(C)(=O)=O)cc3)n2)n1C(C)C
How it was run: as §1

[3] = compound: Cn1cc(-c2ccc3c(c2)CCN3C(=O)Cc2cccc(C(F)(F)F)c2)c2c(N)ncnc21
How it was run: as §1

quisinostat = compound: Cn1cc(CNCC2CCN(c3ncc(C(=O)NO)cn3)CC2)c2ccccc21 [quisinostat]
How it was run: as §1

tipifarnib = compound: Cn1cncc1[C@@](N)(c1ccc(Cl)cc1)c1ccc2c(c1)c(-c1cccc(Cl)c1)cc(=O)n2C [tipifarnib]
How it was run: as §1

[4] = compound: NC(=O)Nc1cc(-c2cccc(F)c2)sc1C(=O)N[C@H]1CCCNC1
How it was run: as §1

[5] = compound: NC(=O)c1cnc(N[C@@H]2CCCC[C@@H]2N)nc1Nc1cccc(-n2nccn2)c1
How it was run: as §1

[6] = compound: NC1(c2ccc(-c3nc4ccn5c(=O)[nH]nc5c4cc3-c3ccccc3)cc2)CCC1
How it was run: as §1

[7] = compound: NCC(=O)Nc1ccc(-n2nc(C(F)(F)F)cc2-c2ccc3c(ccc4ccccc43)c2)cc1
How it was run: as §1

vorinostat = compound: O=C(CCCCCCC(=O)Nc1ccccc1)NO [vorinostat]
How it was run: as §1

silmitasertib = compound: O=C(O)c1ccc2c(c1)nc(Nc1cccc(Cl)c1)c1ccncc12 [silmitasertib]
How it was run: as §1

[8] = compound: O=C1NC(=O)C(c2cnc3ccccn23)=C1c1cn2c3c(cc(F)cc13)CN(C(=O)N1CCCCC1)CC2
How it was run: as §1

entospletinib = compound: c1cn2cc(-c3ccc4cn[nH]c4c3)nc(Nc3ccc(N4CCOCC4)cc3)c2n1 [entospletinib]
How it was run: as §1

Measured: log2 fold change

SRSF2 (UniProt Q01130)
Sequence of UniProt Q01130 (Q01130 whole entry, looked up): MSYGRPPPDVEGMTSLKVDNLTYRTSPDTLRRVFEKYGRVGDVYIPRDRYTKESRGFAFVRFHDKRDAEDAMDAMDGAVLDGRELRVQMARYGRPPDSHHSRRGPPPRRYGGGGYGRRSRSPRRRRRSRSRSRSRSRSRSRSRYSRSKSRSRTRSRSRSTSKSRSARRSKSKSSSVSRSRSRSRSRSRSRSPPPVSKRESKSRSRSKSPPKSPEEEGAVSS
inactive: nilotinib -0.038 | [1] 0 | dasatinib -0.003 | [2] -0.029 | [3] 0.033 | quisinostat -0.056 | tipifarnib 0.01 | [4] 0.002 | [5] -0.008 | [6] -0.01 | [7] 0.023 | vorinostat 0.087 | silmitasertib -0.017 | [8] -0.043 | entospletinib -0.055

SSB (UniProt P05455)
Sequence of UniProt P05455 (P05455 whole entry, looked up): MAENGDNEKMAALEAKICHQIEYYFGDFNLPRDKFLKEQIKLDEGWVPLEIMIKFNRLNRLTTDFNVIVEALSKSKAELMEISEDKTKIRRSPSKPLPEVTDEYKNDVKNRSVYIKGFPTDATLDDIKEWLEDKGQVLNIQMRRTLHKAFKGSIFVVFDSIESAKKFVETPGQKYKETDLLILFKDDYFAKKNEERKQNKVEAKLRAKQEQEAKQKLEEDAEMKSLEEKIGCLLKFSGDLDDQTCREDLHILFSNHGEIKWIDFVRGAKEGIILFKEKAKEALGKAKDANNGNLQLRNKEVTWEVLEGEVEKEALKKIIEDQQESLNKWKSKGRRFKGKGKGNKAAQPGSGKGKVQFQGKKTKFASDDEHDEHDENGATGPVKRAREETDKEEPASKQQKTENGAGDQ
inactive: nilotinib -0.013 | [1] -0.014 | dasatinib -0.008 | [2] 0.006 | [3] -0.018 | quisinostat 0.099 | tipifarnib 0.022 | [4] 0.001 | [5] -0.013 | [6] 0.012 | [7] 0.027 | vorinostat 0.081 | silmitasertib 0.01 | [8] 0.032 | entospletinib 0.005

SMAD2 (UniProt Q15796)
inactive: nilotinib 0.025 | [1] 0.116 | dasatinib 0.006 | [2] -0.059 | [3] 0.011 | quisinostat -0.012 | tipifarnib 0.055 | [4] 0.038 | [5] -0.015 | [6] 0.042 | [7] -0.025 | silmitasertib -0.051 | [8] 0.008 | entospletinib -0.049
active: vorinostat -0.752

SNCA (UniProt P37840)
inactive: nilotinib 0.148 | [1] 0.075 | dasatinib 0.128 | [2] -0.032 | [3] 0.019 | quisinostat -0.031 | tipifarnib 0.159 | [4] -0.112 | [5] -0.049 | [6] 0 | [7] 0.069 | vorinostat 0.161 | silmitasertib -0.235 | [8] -0.023 | entospletinib -0.126

SNAP23 (UniProt O00161)
inactive: nilotinib 0.001 | [1] 0.015 | dasatinib 0.045 | [2] -0.013 | [3] 0 | quisinostat 0.035 | tipifarnib 0.036 | [4] -0.019 | [5] -0.016 | [6] 0.031 | [7] -0.017 | vorinostat 0.052 | silmitasertib -0.067 | [8] -0.016 | entospletinib 0.004

SMC6 (UniProt Q96SB8)
active: vorinostat -0.245
inactive: nilotinib 0.006 | [1] 0 | dasatinib -0.021 | [2] -0.019 | [3] 0.012 | quisinostat -0.012 | tipifarnib -0.06 | [4] 0.034 | [5] 0.001 | [6] 0.013 | [7] -0.006 | silmitasertib -0.022 | [8] 0.019 | entospletinib -0.013

SYNRG (UniProt Q9UMZ2)
inactive: nilotinib -0.007 | [1] 0.012 | dasatinib 0.009 | [2] 0.036 | [3] 0.001 | quisinostat 0.021 | tipifarnib -0.025 | [4] 0.018 | [5] 0.026 | [6] -0.079 | [7] 0.02 | vorinostat -0.002 | silmitasertib -0.01 | [8] -0.002 | entospletinib -0.014

SLC25A32 (UniProt Q9H2D1)
Sequence of UniProt Q9H2D1 (Q9H2D1 whole entry, looked up): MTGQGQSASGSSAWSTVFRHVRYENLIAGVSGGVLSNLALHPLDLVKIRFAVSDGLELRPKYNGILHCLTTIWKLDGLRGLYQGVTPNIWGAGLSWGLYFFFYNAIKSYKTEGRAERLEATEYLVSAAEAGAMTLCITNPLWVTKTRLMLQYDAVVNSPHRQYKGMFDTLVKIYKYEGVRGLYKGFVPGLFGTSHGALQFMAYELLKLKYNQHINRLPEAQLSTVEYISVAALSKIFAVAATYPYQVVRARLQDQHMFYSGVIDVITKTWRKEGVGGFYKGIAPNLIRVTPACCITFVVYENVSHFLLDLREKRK
inactive: nilotinib 0.007 | [1] 0.033 | dasatinib 0.011 | [2] 0.043 | [3] -0.055 | quisinostat -0.015 | tipifarnib 0.016 | [4] 0.023 | [5] -0.029 | [6] -0.026 | [7] 0.053 | vorinostat 0.23 | silmitasertib -0.008 | [8] 0.046 | entospletinib 0.033

SLC25A36 (UniProt Q96CQ1)
Sequence of UniProt Q96CQ1 (Q96CQ1 whole entry, looked up): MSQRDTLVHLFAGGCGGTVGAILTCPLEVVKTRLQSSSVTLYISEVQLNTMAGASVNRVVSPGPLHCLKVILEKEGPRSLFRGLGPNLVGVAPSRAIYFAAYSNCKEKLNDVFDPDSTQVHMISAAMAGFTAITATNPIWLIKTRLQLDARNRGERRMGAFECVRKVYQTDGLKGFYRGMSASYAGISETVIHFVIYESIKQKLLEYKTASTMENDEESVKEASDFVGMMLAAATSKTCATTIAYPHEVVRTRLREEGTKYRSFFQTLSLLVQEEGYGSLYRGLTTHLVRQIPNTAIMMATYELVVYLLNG
inactive: nilotinib 0.081 | [1] -0.007 | dasatinib 0.012 | [2] 0.04 | [3] 0.085 | quisinostat 0.045 | tipifarnib -0.119 | [4] -0.08 | [5] 0.003 | [6] -0.031 | [7] -0.172 | vorinostat -0.071 | silmitasertib 0.001 | [8] 0.033 | entospletinib 0.013

SHC1 isoform 6 (UniProt P29353)
Sequence of UniProt P29353 (P29353 whole entry, looked up): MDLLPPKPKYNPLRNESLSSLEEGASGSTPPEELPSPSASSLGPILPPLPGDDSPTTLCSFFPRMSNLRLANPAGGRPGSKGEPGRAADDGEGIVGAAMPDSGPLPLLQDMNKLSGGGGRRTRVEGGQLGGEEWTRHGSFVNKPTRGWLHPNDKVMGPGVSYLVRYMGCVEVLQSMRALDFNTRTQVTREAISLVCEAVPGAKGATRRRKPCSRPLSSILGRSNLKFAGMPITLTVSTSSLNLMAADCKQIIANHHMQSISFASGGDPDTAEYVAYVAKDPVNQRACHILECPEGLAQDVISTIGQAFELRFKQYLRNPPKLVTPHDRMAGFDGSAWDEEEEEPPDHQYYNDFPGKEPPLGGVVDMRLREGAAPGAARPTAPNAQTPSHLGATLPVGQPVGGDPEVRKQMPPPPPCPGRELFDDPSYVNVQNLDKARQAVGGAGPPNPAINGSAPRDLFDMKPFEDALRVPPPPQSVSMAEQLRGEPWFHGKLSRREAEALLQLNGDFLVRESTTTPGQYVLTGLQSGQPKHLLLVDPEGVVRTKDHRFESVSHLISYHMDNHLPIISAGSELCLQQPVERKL
inactive: nilotinib 0.034 | [1] 0.011 | dasatinib 0.046 | [2] -0.02 | [3] -0.005 | quisinostat 0.022 | tipifarnib 0.006 | [4] -0.036 | [5] -0.029 | [6] -0.001 | [7] 0.029 | vorinostat 0.025 | silmitasertib -0.017 | [8] -0.055 | entospletinib -0.058

SRRT (UniProt Q9BXP5)
inactive: nilotinib -0.013 | [1] -0.028 | dasatinib -0.087 | [2] -0.005 | [3] 0.026 | quisinostat -0.058 | tipifarnib 0.013 | [4] 0.058 | [5] 0.016 | [6] -0.023 | [7] -0.036 | silmitasertib 0.044 | [8] -0.008 | entospletinib 0.032
active: vorinostat -0.373

STIM1 (UniProt Q13586)
inactive: nilotinib -0.031 | [1] -0.019 | dasatinib -0.03 | [2] 0.001 | [3] -0.027 | quisinostat 0.023 | tipifarnib -0.012 | [4] 0.009 | [5] 0 | [6] -0.031 | [7] 0.026 | vorinostat 0.126 | silmitasertib -0.01 | [8] 0.018 | entospletinib -0.025

SLC26A6 (UniProt Q9BXS9)
Sequence of UniProt Q9BXS9 (Q9BXS9 whole entry, looked up): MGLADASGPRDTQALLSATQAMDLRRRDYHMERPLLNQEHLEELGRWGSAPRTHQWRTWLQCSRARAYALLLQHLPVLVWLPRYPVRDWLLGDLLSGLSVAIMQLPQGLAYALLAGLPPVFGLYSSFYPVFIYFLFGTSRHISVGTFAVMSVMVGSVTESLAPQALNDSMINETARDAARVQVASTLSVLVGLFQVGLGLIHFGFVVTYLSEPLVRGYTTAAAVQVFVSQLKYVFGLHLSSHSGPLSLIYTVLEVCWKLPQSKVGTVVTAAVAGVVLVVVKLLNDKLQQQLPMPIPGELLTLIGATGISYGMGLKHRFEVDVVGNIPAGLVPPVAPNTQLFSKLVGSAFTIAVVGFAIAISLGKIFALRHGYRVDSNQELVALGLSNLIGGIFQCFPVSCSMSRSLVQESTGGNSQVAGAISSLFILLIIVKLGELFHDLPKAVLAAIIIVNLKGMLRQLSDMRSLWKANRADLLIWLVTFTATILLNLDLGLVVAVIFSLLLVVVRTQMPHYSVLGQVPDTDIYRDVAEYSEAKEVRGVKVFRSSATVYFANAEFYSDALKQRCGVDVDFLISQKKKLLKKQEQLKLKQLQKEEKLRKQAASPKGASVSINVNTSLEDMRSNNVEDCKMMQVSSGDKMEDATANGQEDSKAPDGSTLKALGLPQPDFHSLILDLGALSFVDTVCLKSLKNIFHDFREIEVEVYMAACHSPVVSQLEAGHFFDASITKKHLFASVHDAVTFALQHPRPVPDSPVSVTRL
inactive: nilotinib 0.057 | [1] 0.05 | dasatinib -0.4 | [2] 0.164 | [3] -0.154 | quisinostat 0.006 | tipifarnib 0.05 | [4] 0.033 | [5] 0.054 | [6] -0.128 | [7] 0.012 | vorinostat 0.048 | silmitasertib 0.03 | [8] 0.021 | entospletinib -0.111

SRSF7 (UniProt Q16629)
Sequence of UniProt Q16629 (Q16629 whole entry, looked up): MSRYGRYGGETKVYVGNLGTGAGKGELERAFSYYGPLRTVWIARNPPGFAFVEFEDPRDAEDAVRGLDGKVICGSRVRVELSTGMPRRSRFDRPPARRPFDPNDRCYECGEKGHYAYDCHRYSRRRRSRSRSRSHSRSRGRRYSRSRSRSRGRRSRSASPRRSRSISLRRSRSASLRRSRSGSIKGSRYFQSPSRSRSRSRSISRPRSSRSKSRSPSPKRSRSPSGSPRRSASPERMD
inactive: nilotinib -0.006 | [1] -0.053 | dasatinib 0.011 | [2] -0.056 | [3] -0.006 | quisinostat 0.047 | tipifarnib 0.016 | [4] -0.088 | [5] 0.019 | [6] 0.034 | [7] 0.02 | vorinostat 0.134 | silmitasertib -0.052 | [8] -0.014 | entospletinib -0.013

SMG5 (UniProt Q9UPR3)
Sequence of UniProt Q9UPR3 (Q9UPR3 whole entry, looked up): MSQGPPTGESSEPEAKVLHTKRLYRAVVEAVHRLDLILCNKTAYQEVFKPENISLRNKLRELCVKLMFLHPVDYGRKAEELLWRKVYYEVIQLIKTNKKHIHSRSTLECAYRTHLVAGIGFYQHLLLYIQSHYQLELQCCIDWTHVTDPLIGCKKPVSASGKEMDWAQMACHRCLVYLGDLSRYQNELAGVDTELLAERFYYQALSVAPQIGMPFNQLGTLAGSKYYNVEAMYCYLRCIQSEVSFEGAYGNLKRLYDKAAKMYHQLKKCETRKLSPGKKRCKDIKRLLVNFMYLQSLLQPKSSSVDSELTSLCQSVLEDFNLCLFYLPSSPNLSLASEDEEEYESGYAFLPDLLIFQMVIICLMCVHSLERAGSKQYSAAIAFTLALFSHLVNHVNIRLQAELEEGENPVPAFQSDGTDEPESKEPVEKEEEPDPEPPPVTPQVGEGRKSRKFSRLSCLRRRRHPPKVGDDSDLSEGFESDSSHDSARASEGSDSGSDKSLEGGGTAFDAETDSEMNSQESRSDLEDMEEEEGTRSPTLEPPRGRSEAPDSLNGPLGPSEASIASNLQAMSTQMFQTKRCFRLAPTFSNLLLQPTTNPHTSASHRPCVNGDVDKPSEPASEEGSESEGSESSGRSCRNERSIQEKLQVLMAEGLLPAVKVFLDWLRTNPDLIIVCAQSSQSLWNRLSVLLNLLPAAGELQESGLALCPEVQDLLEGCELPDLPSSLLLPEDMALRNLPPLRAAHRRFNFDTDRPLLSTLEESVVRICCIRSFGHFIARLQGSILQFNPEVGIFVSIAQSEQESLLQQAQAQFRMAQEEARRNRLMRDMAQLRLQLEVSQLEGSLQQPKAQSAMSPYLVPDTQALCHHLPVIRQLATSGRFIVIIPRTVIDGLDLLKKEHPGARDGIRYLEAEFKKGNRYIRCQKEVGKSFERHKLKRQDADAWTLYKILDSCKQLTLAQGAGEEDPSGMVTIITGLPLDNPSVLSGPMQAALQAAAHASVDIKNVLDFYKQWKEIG
inactive: nilotinib -0.058 | [1] 0.034 | dasatinib 0.003 | [2] -0.054 | [3] 0.03 | quisinostat 0.013 | tipifarnib -0.115 | [4] 0.097 | [5] 0.048 | [6] -0.027 | [7] 0.04 | silmitasertib -0.024 | [8] 0.024 | entospletinib -0.023
active: vorinostat -0.381

SNW1 (UniProt Q13573)
inactive: nilotinib 0.002 | [1] -0.009 | dasatinib 0.024 | [2] -0.036 | [3] -0.015 | quisinostat 0.012 | tipifarnib 0.009 | [4] -0.016 | [5] -0.01 | [6] -0.01 | [7] 0.011 | silmitasertib -0.003 | [8] -0.012 | entospletinib 0.009
active: vorinostat 0.224

SYF2 (UniProt O95926)
inactive: nilotinib -0.023 | [1] 0 | dasatinib -0.036 | [2] 0.005 | [3] 0.003 | quisinostat -0.008 | tipifarnib 0.046 | [4] -0.016 | [5] 0.04 | [6] -0.106 | [7] -0.047 | vorinostat 0.092 | silmitasertib -0.059 | [8] -0.014 | entospletinib -0.059

STK11IP (UniProt Q8N1F8)
Sequence of UniProt Q8N1F8 (Q8N1F8 whole entry, looked up): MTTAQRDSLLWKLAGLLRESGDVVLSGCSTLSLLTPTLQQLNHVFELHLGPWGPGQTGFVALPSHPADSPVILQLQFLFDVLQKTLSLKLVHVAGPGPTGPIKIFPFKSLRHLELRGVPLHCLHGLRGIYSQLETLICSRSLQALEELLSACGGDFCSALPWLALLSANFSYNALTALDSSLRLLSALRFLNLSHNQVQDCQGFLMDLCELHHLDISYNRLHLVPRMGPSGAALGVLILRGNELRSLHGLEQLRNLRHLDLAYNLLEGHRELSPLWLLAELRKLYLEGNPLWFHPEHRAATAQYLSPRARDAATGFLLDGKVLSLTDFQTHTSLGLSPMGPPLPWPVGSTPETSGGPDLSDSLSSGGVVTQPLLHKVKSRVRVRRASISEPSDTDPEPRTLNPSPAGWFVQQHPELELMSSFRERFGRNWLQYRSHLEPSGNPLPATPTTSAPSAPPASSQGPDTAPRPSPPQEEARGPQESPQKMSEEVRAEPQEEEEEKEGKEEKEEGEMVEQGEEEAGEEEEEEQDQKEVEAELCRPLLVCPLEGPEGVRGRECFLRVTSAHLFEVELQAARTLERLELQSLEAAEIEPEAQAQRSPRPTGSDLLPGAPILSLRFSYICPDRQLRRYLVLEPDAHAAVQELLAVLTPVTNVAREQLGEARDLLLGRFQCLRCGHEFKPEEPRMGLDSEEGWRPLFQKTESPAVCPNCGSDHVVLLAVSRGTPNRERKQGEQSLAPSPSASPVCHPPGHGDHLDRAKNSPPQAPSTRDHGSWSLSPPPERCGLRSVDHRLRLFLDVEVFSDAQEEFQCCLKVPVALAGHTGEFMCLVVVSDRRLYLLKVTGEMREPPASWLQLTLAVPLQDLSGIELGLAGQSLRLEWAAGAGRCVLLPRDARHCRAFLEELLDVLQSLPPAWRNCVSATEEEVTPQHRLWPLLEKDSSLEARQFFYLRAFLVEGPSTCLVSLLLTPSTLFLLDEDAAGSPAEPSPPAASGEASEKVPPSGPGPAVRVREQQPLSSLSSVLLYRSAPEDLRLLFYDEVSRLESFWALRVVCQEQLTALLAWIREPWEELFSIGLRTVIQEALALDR
active: vorinostat -0.254
inactive: nilotinib 0.065 | [1] 0.001 | dasatinib -0.053 | [2] -0.045 | [3] -0.016 | quisinostat -0.029 | tipifarnib -0.033 | [4] -0.012 | [5] -0.014 | [6] 0.037 | [7] -0.017 | silmitasertib 0.025 | [8] 0.008 | entospletinib 0.024

SMG1 (UniProt Q96Q15)
active: vorinostat -0.348
inactive: nilotinib -0.029 | [1] 0.026 | dasatinib -0.021 | [2] 0.038 | [3] 0.006 | quisinostat -0.05 | tipifarnib -0.028 | [4] 0.061 | [5] 0 | [6] -0.032 | [7] 0.005 | silmitasertib 0.011 | [8] -0.006 | entospletinib -0.007
